The list is not random: actives were taken first. Their share in the collection is about 3.2%.
AHR act: activators of human aryl hydrocarbon receptor; AHR-responsive luciferase reporter cells, luminescence; 320,000 compounds, 2.5% hits; P35869; activation, % at 5 µM; in the data active means activation above about 47%
NTR1 ag: NTR1 (human) agonism. P30989. NTR1-U2OS beta-arrestin-GFP spot imaging, agonist mode. activation, % at 20 µM. 330,000 compounds, 0.17% hits. AID 493036;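 active means activation at or above 40% of the spot to cytoplasm intensity ratio, with at least 20 cells analyzed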
Target sequence (P30989 whole entry, looked up): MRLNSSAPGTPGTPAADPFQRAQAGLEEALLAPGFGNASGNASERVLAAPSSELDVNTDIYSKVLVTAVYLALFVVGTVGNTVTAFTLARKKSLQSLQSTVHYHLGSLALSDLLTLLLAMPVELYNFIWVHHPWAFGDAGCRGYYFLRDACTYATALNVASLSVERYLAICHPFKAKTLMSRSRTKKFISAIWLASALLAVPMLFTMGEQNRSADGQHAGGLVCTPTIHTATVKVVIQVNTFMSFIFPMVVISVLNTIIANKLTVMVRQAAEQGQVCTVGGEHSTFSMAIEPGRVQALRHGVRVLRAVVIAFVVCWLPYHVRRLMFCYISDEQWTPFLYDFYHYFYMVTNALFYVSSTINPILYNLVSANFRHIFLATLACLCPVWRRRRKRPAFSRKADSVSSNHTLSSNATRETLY
APOBEC3A inh: human APOBEC3A DNA deaminase inhibition | P31941 | recombinant A3A, FAM/TAMRA ssDNA deamination fluorescence | inhibition, % at 20 µM | 330,000 compounds, 0.41% hits | AID 493011;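 active means at least 40% inhibition at 20 µM here, with at most 30% in a related deaminase screen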
Target sequence (P31941 whole entry, looked up): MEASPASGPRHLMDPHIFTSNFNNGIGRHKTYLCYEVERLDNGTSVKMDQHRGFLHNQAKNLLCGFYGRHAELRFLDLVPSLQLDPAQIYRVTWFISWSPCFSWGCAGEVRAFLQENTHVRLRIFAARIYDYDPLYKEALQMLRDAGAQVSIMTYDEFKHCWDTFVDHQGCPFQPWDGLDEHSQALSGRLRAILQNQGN
A3G deaminase: inhibitors of human APOBEC3G DNA deaminase; Q9HC16; recombinant A3G, ssDNA deamination FAM/TAMRA fluorescence; inhibition, % at 20 µM; 330,000 compounds, 0.28% hits; AID 493012;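 active means inhibition of at least 40% at 20 µM, with no more than 30% in the related APOBEC3A deaminase screen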
AHR act confirm: human AHR activation, confirmation. shares compounds with AHR act. human cells, AHR-responsive luciferase reporter, luminescence. activation, % at 9 µM. 2,300 compounds, 87% hits; in the data active means activation above about 49%;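 further: HepG2 hepatoma cells carrying a DRE-driven firefly luciferase reporter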
PXR act counter: PXR activation, counter-screen for AHR activators; shares compounds with AHR act; cell-based PXR reporter, luciferase luminescence; activation, % at 11.6 µM; 2,300 compounds, 88% hits; AID 434939; in the data active means activation above about 11%;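 further: human hepatoma DPX-2 cells expressing full-length human PXR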
Of the large screens only hits and unclear results are named; the others gave an inactive call (follow-up assays come after a bar, where shown).

Cc1cccc(NC(=S)NN(Cc2ccccc2)c2ccccc2)c1C	AHR act 116 | AHR act confirm 108 | PXR act counter 214
Cc1csc2ncc(C(=O)Nc3ccon3)c(=O)n12	AHR act 120 | AHR act confirm 115 | PXR act counter 12
CCCc1nn(C)c(C(=O)Nc2cccc3ccccc23)c1Cl	AHR act 93 | AHR act confirm 74
O=C(Nc1cccc(F)c1)Nc1ccc2c(c1)OCO2	none (no result: AHR act)
O=C(Nc1ccccn1)c1ccc2ccccc2n1	AHR act 84 | AHR act confirm 168 | PXR act counter 24
Cc1nc2nc(-c3cccnc3)nn2c(C)c1Cl	AHR act 97.8 | AHR act confirm 111.9 | PXR act counter 29.4
Clc1ccc(-c2nc3ncccn3c2Cl)cc1	AHR act 87 | AHR act confirm 148 | PXR act counter 55
O=C(Nc1cccc(S(=O)(=O)N2CCCCCC2)c1)c1ccc2ccccc2n1	none
Cc1ccsc1/C=N/NC(=O)c1c[nH]c2ccccc12	AHR act 101.5 | AHR act confirm 142.1 | PXR act counter 41.6
COc1cccc(NC(=O)[C@H](C)NC(=O)C2CCN(S(=O)(=O)c3ccc(C)cc3)CC2)c1	none
Cc1c(Cc2ccc3c(c2)OCO3)sc(NC(=O)c2cccc3ccccc23)c1C(N)=O	AHR act 103 | AHR act confirm 60 | PXR act counter 58
Cc1nc2ccc(NC(=O)c3cc(S(=O)(=O)N4CCOCC4)ccc3C)cc2s1	none
Cc1nnc(NC(=O)c2ccc(Br)o2)s1	none
CCc1ccc(C(=O)COC(=O)C2CCN(c3ccc(C(F)(F)F)cn3)CC2)cc1	none
Cc1cccc(Cc2c(C)[nH]c(=O)c(C#N)c2C)c1	none
C#CCn1c(O)c(N=NC(=O)CNC(=O)/C=C/c2ccccc2)c2ccccc21	AHR act 91 | AHR act confirm 107 | PXR act counter 52
CC(C)c1ccc(NC(=O)N2CCc3ccccc3C2)cc1	AHR act 114.0 | AHR act confirm 96.2 | PXR act counter 92.7
O=C(NC(c1ccccc1)c1ccccc1)c1ccc(CO)cc1	none
O=C(Nc1ccc(F)cc1)C1CCCN(C2=NS(=O)(=O)c3ccccc32)C1 (configuration not stated)	none
Cc1nc(C)c(-c2csc(Nc3ccc(N)cc3)n2)s1	AHR act 127 | AHR act confirm inactive | PXR act counter 19
C=CCNC(=O)C1CC(=O)N(c2ccc(OCC(=O)Nc3ccc(Cl)cc3)cc2)C1 (configuration not stated)	none
Cc1ccc(/C=N/n2c(-c3ccccc3)n[nH]c2=S)cc1	none
O=C(N/N=C/c1ccc[nH]1)c1c[nH]c2ccccc12	none (no result: AHR act)
Cn1c(CNc2ccc(Br)cc2)nc2ccccc21	AHR act 108 | AHR act confirm 185 | PXR act counter 48
COc1ccccc1-c1nnc(-c2ccc(C)cc2)o1	AHR act 80.7 | AHR act confirm 122.7 | PXR act counter 39.2
Cc1cc(-c2n[nH]c(=S)n2-c2ccccc2)nn1C	none
Cc1ccccc1/C=c1\s/c(=C\C(=O)C(C)(C)C)[nH]c1=O	AHR act 119 | AHR act confirm 76 | PXR act counter 105
COc1cc(/C=N/NC(=O)c2cccnc2)cc2c1OCO2	AHR act 88.0 | AHR act confirm 78.2
C=CCn1c(SCC(=O)Nc2ccccc2OC)nc2c([nH]c3ccccc32)c1=O	none
CCCNC(=O)Cc1c(C)oc2ccccc12	none
Cc1nc(C)c(-c2csc(Nc3ccc(O)c(C(=O)O)c3)n2)s1	none (no result: AHR act)
Cc1ccnc(NC(=O)/C=C/c2ccccc2Cl)c1	none
CC(=O)Nc1ccc(/C=C/c2ccc3c([N+](=O)[O-])cccc3n2)cc1	none
CCOc1ccccc1C(=O)Nc1cccc2ccccc12	AHR act 88 | AHR act confirm 63 | PXR act counter 34
OC1(c2ccccc2Cl)NN=C2CCCCCN21 (configuration not stated)	none
Nc1nc2ccc(NC(=O)c3ccco3)cc2s1	AHR act 82.4 | AHR act confirm 52.3 | PXR act counter 15.3
Cc1ccc2nc(N/N=C/c3ccco3)cc(C)c2c1	AHR act 121 | AHR act confirm 177 | PXR act counter 23
Cc1ccc(NCc2nc3ccccc3n2C)cc1C	AHR act 103 | AHR act confirm 127 | PXR act counter 26
CC1=NN(c2nc(-c3ccc(C)cc3)cs2)C(=O)C1N=Nc1ccccc1O (configuration not stated)	AHR act 51
Cn1cc(/C=N\NC(=O)c2cccs2)c2ccccc21	AHR act 148.8 | AHR act confirm 109.5 | PXR act counter 21.1
Cc1ccc2c(C)c(C(=O)N3CCN(c4cnccn4)CC3)oc2c1C	AHR act 92 | AHR act confirm 114 | PXR act counter 25
O=C(c1ccccn1)N1N=C2/C(=C/c3ccc(F)cc3)CCCC2C1c1ccc(F)cc1 (configuration not stated)	AHR act 94 | AHR act confirm 95 | PXR act counter 49
O=C(C[C@@H]1C/C=C\C[C@@H](Cc2ccc(F)cc2)C(=O)OCCNC1=O)N[C@H](CO)Cc1ccccc1	none
COc1ccc(/C=N/NC(=O)c2ccn[nH]2)cc1COc1ccc(Cl)cc1	AHR act 86.8 | AHR act confirm inactive | PXR act counter 11.4
CN(C(=O)C(Cl)Cl)C1CC2C=CC1C2 (configuration not stated)	none
COc1ccc(CCNc2nc(-c3ccccn3)cs2)cc1OC	AHR act 85 | AHR act confirm 80 | PXR act counter 27
COc1ccc(OC)c(C(=O)Nc2c(O)ccc3ccccc23)c1	none
O=C1N/C(=N\c2ccccn2)SC1Cc1ccccc1Cl (configuration not stated)	AHR act 80 | AHR act confirm 89 | PXR act counter 34
CCCC(=O)Nc1nn(C)c2nc3cc(C)ccc3cc12	AHR act 85 | AHR act confirm 53
COc1ccc(Nc2nc3cc(C)ccc3cc2C#N)cc1	AHR act 108 | AHR act confirm 94 | PXR act counter 15
O=C(Nc1ccc(Cl)c(C(F)(F)F)c1)c1ccco1	AHR act 81.7 | AHR act confirm inactive | PXR act counter inactive
CCn1nnnc1SCC(=O)N1CCN(c2ccccc2)CC1	none
COC(=O)C1=C(C)N(Cc2ccccc2)C(=NCc2cccc(C(F)(F)F)c2)N[C@H]1c1cccc(F)c1	none
O=C(OCc1cc(=O)n2ccsc2n1)c1ccccc1O	none
CCCCCCCc1c(O)nc(SCC(=O)O)[nH]c1=O	none
Cc1cccc(C)c1OCc1cc(C(=O)NCC2CC2)no1	none

Compound activity as filed in PubChem BioAssay.
